Compound activity as filed in PubChem BioAssay.
Compounds with a hit are over-represented: about 4.6% of the library has one in this group of screens.
HSF1 inhib: HSF1 inhibition. 0.77% of 300,000 active. activity change, negative = inhibition, % at 7.5 µM (by protocol). NIH3T3-HGL HSE-luciferase, MG132-induced, luminescence 8 h; active compounds read low;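 active = more than half of replicate wells show activity change below -50%, luminescence cut by over half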;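 note: luciferase reports HSF-1 transcriptional activity via heat shock element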
FXN GAA850 act: frataxin GAA850 promoter activation; HEK293 lucGAA850 FXN promoter luciferase reporter, 24 h; percent of 10 µM SAHA response; activation, % at 6 µM; 0.56% of 360,000 active; AID 540364;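 active = activation above the average of all compounds screened plus 3 SD, cutoff fixed separately per campaign, cut at about 7.5% in these data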
HSF1 activator: increases HSF-1 driven luciferase reporter signal; NIH3T3-HGL HSF-1 luciferase reporter, MG132, 8 h; 100% = twice DMSO control signal; activation, % at 9 µM; 1.7% of 300,000 active; AID 504408;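 active = mean replicate activation of at least 50% with a set share of replicates each reaching 50%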
AHR act: activators of human aryl hydrocarbon receptor. P35869. AHR-responsive luciferase reporter cells, luminescence. activation, % at 5 µM. 2.5% of 320,000 active. AID 2796; in the data active = activation above about 47%
Hits are given with their value; - = inactive; ? = inconclusive; . = no result shown.

SMILES | HSF1 inhib | FXN GAA850 act | HSF1 activator | AHR act
O=C(NNc1nc2ccccc2s1)c1ccc(F)cc1 | . | - | . | 54
COc1ccc(C2Nc3cc(OC)ccc3-n3cccc32)cc1 (centres undefined) | - | - | - | 60
CCN1CCN(C(=O)c2cc3sccc3n2CC(=O)c2ccccc2)CC1 | - | - | - | -
CCN(CC(=O)NC1CCS(=O)(=O)C1)C(=O)c1ccc(S(=O)(=O)N(CC)CC)cc1 (centres undefined) | . | - | . | -
Cc1cc(C)n(CC(=O)N/N=C/c2ccco2)n1 | - | - | - | -
Cc1ccc([N+](=O)[O-])cc1NC(=O)c1ccc(C(C)(C)C)cc1 | - | - | - | 71.2
COc1cc2c(c(O)c1OC)-c1c(cc(OC)c(OC)c1O)[C@@H](OC(=O)c1ccccc1)[C@@](C)(O)[C@@H](C)[C@@H]2OC(C)=O | - | . | - | .
CC[C@]1(C(=O)OC)[C@H]2C(=O)N(C)C(=O)[C@H]2[C@H]2CN=C(SCc3ccccc3)N21 | . | - | . | .
COc1ccc(/C=C/C(=O)c2ccc(C(=O)/C=C/c3ccc(OC)c(OC)c3)cc2)cc1OC | - | - | - | .
COc1ccc(N2C(=O)CC2(C#N)c2ccc(OCc3ccccc3)cc2)cc1 (centres undefined) | - | - | - | -
CCOC(=O)Cn1nnnc1C(CC)N(Cc1cc2ccc(C)cc2[nH]c1=O)C1CCCC1 (centres undefined) | - | - | 69 | -
CCCN=C(Nc1ccc(Cl)cc1)c1cccnc1 | - | - | - | 118
CC(=O)Nc1nc(-c2ccccc2)nc(-c2ccccc2OC(C)=O)n1 | - | - | - | 75
COc1cc(OC)cc(-c2nc(-c3ccc(Br)cc3)no2)c1 | - | - | - | -
Cc1nc2sc(-c3ccccc3)nn2c(=O)c1Br | - | - | ? | -
c1ccc(-c2nc3c([nH]2)CCc2nonc2-3)cc1 | - | - | - | -
CCc1ccc(NC(=O)CCC(=O)N2CCSc3ccccc32)cc1 | - | - | - | 69
COc1ccc(C(=O)NCCSC2CCCCC2)cc1 | - | - | 51 | -
C=CC1=C2C=C(C3CC3)N(CC3CC3)C=C2C(=O)C(C)(OC(=O)c2ccco2)C1=O (centres undefined) | - | - | - | -
Cc1ccc(C(=O)NC2CCCCCC2)cc1S(=O)(=O)N1CCOCC1 | - | - | - | -
Cc1nc2ccccc2n1/N=C/c1ccc([N+](=O)[O-])s1 | - | - | - | 52
CCOC(=O)c1c(C)[nH]c(C2=NNC(=Nc3cccc(Cl)c3)SC2)c1C | -75 | . | - | 120
CCOc1ccc(NC(=O)COC(=O)C2(C)CC2(Cl)Cl)c([N+](=O)[O-])c1 (centres undefined) | -53 | - | - | -
Cn1c(=O)c2c(ncn2CC(N)=O)n(C)c1=O | - | - | - | -
COc1cccc2[nH]c3c(=O)n(CCN(C)C)cnc3c12 | - | - | - | -
SMILES | HSF1 inhib | FXN GAA850 act | HSF1 activator | AHR act
Cc1ccc(NC(=O)Cc2c(C(=O)O)n(C)c3ccccc23)cc1F | - | - | - | -
COC(=O)c1ccc(CN2CCCC(CCC(=O)NCc3ccc(C)o3)C2)cc1 (centres undefined) | - | - | - | -
CCCn1c(=O)c2c(nc3n2CCCN3CCc2ccccc2)n(C)c1=O | - | - | - | -
CCOC(=O)C1=C(C)Nc2ncnn2C1c1ccc2c(c1)OCO2 (centres undefined) | - | - | 51.0 | -
Cc1cc(C)cc(OCc2nc3ncc(Br)cc3[nH]2)c1 | - | - | - | 69
COc1cccc(NC(=S)N(CCC(C)C)C2CCN(C(C)=O)CC2)c1 | -76 | - | - | -
O=C(COc1ccc2c(c1)OCO2)Nc1ccccc1F | - | - | - | -
Nc1ncnc2oc(-c3ccco3)c(-c3ccco3)c12 | -53.1 | - | - | -
Cc1nc2ccccc2n1/N=C/c1ccc([N+](=O)[O-])o1 | - | - | 77 | -
c1ccc(CNc2nc3ccccc3[nH]2)cc1 | - | - | - | -
O=C(Nc1ccccc1C(=O)OCC(=O)c1c[nH]c2ccccc12)c1ccco1 | - | - | 105 | -
Cn1ccs/c1=N\S(=O)(=O)c1ccc(Br)cc1 | - | - | - | -
O=C(CCc1nnc(Cc2ccc(-c3ccccc3)cc2)o1)N1CCCC1 | - | - | 70 | -
CSc1nc(Cc2ccccc2)cc(=O)[nH]1 | -64.8 | - | - | -
CC(C)CC(/C(O)=C(\C#N)c1nc2ccccc2[nH]1)N1C(=O)c2ccccc2C1=O (centres undefined) | - | - | 75 | -
O=C(NC(=S)Nc1cc(-c2nc3ccccc3[nH]2)ccc1Cl)c1ccc2c(c1)OCO2 | - | - | - | 84
O=C(NCCCn1ccnc1)c1c(F)cccc1F | - | - | - | -
